In PubChem BioAssay AID504500 (NMMLSC, 2011):
Results with a measured potency or affinity are listed apart. The source made the active and inactive calls.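 The calls were made as follows: active = compounds whose curve fit is tight, with span above 25% and half-effect concentration below 10 µM; inactive = the rest.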

target: Beta-adrenergic receptor kinase 1 (Homo sapiens) (UniProt P25098); assay: aptamer displacement from bead-bound GRK2 – biochemical, cherry pick 1, bead flow cytometry, dose response (AID 504500); conditions: bead-bound biotinylated GRK2, FAM-aptamer displacement; series mostly up to 33 µM; inhibition of aptamer binding: at the top concentration
Sequence (P25098 whole entry, looked up): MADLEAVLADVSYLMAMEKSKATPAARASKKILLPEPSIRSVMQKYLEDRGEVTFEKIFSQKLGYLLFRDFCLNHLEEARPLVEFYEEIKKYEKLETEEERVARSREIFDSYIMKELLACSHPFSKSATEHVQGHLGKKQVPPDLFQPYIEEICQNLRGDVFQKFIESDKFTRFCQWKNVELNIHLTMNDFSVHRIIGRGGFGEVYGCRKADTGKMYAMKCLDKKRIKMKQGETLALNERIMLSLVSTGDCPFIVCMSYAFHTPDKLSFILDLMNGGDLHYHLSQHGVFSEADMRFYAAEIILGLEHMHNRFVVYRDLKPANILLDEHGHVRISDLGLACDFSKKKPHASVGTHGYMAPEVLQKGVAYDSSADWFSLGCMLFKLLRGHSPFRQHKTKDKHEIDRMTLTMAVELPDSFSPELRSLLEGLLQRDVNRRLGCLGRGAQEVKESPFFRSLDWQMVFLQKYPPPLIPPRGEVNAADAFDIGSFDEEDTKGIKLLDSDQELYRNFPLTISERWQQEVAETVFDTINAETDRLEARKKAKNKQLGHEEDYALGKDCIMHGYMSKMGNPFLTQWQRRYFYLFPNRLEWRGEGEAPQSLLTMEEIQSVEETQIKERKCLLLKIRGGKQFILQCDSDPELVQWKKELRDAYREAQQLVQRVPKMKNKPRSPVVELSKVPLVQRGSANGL

Row | SMILES | inhibition of aptamer binding
1 | COc1ccc(S(=O)(=O)NCC(c2ccc(F)cc2)N2CCN(C)CC2)cc1 (stereo unspecified) | -4.14% (inactive)
2 | CN(C)c1cccc(C(=O)OCc2cc(=O)oc3cc(O)ccc23)c1 | -6.6% (inactive)
3 | CC(C)C(C(=O)O)N1C(=O)/C(=C/C=C/c2ccco2)SC1=S (stereo unspecified) | 27.4% (inactive)
4 | Cc1cc2ccccc2n1CCNC(=O)C(C)Oc1ccccc1 (stereo unspecified) | 63.4% (inactive)
5 | C=C(C)C(=O)Nc1cccc(C2=NOC3(C2)C[C@@H](C(N)=O)N(C(=O)C(=C)C)C3)c1 (stereo partly specified) | 60.3% (inactive)
6 | O=C(CC1SC(N2CCCCC2)=NC1=O)Nc1cccc(C(=O)NCc2ccc(F)cc2)c1 (stereo unspecified) | 99.4% (inactive)
7 | O=C(CN1CCc2ccccc21)NC(=O)NCc1ccccc1 | 53.7% (inactive)
8 | CCc1ccccc1NC(=O)CCS(=O)(=O)c1ccc(Br)cc1 | 55.8% (inactive)
9 | COc1ccccc1CNS(=O)(=O)c1ccc2[nH]cc(C(=O)O)c(=O)c2c1 | 53.4% (inactive)
10 | COc1ccc(CCNC(=O)CCS(=O)(=O)c2ccc(Br)cc2)cc1OC | 17% (inactive)
11 | O=C(CCS(=O)(=O)c1ccc(Br)cc1)NCCc1ccc(Cl)cc1 | 87.3% (inactive)
12 | CNC(=O)c1[nH]cnc1C(=O)Nc1cccc(Cl)c1 | -2.13% (inactive)
13 | Cc1oc(-c2ccc(Cl)cc2)nc1CN1CCCC(C(=O)NCc2cccnc2)C1 (stereo unspecified) | -6.31% (inactive)
14 | COc1cc(/C=C2\CCc3c2nc2ccccc2c3C(=O)O)cc(OC)c1OC | -1.83% (inactive)
15 | CC(=O)Nc1ccc(N(C)C)cc1[N+](=O)[O-] | 7.48% (inactive)
16 | Cc1cc2ccccc2n1CCNC(=O)c1ccc(S(=O)(=O)N2CCCCC2)cc1 | 44.1% (inactive)

Row | SMILES | inhibition of aptamer binding
17 | O=C(O)C1C2C=CC(CC2)C1C(=O)O (stereo unspecified) | -2.57% (inactive)
18 | O=C(CCS(=O)(=O)c1ccc(Br)cc1)NCc1ccco1 | 72.6% (inactive)
19 | O=P(c1ccccc1)(c1ccccc1)c1cc(S(=O)(=O)O)ccc1O | -2.57% (inactive)
20 | COC(=O)c1ccccc1NC(=O)CCS(=O)(=O)c1ccc(Br)s1 | -0.55% (inactive)
21 | CCOC(=O)c1sc(NCc2ccco2)c(-c2nc3ccccc3s2)c1N | 8.14% (inactive)
22 | O=C(Nc1cccc(-c2ccc(N3CCOCC3)nn2)c1)c1ccccc1 | -0.34% (inactive)
23 | COc1ccccc1-[n+]1c(C)cc(/C=C2\Sc3ccccc3N2C)cc1C | -8.14% (inactive)
24 | CCNc1nc(NCC)n2c(SCC(=O)Nc3ccc(C)c(C)c3)nnc2n1 | 24.3% (inactive)
25 | O=C(/C=C/c1ccco1)OCC(=O)N1CCCCC1 | 3.17% (inactive)
26 | Cc1cccc(N2CCN(C(=O)CCS(=O)(=O)c3ccc(Br)cc3)CC2C)c1 (stereo unspecified) | 95.7% (inactive)
27 | Cn1c(=O)c(C(=O)NNC(=O)c2cccc(Cl)c2)c(O)c2ccccc21 | 85.8% (inactive)
28 | CCC(/C=C1\Sc2ccc(OC)cc2N1CC)=C\c1sc2ccc(OC)cc2[n+]1CCCS(=O)(=O)[O-] | -7.34% (inactive)
29 | O=C(O)C1Nc2c(O)cc(Cl)c([N+](=O)[O-])c2C2C=CCC12 (stereo unspecified) | -0.66% (inactive)
30 | C=C(C)C(=O)Nc1cccc(C2=NOC3(C2)C[C@@H](C(N)=O)N(C(=O)/C=C/CC)C3)c1 (stereo partly specified) | 60.9% (inactive)
31 | CCN1/C(=C/C(C)=C/c2sc3ccccc3[n+]2CC)Sc2ccccc21 | 17.1% (inactive)
